# Assay results reported in PubChem BioAssay AID504332 (National Center for Advancing Translational Sciences (NCATS), 2011).
# About 31,000 (8.9%) of roughly 350,000 compounds were called active. About 15% were inconclusive and are not listed. For the sample, actives were picked, then their nearest neighbours and some compounds at random. Values without a mark were called inactive. The call rests on the fitted dose curve; in most records, active means well fitted inhibition curve with a large enough effect; inconclusive means small, poorly fitted or top-dose-only effect; inactive means no such curve, though single readings can be large or run the other way.
# Target: Histone-lysine N-methyltransferase EHMT2 (Homo sapiens) (UniProt Q96KQ7)
# Sequence (Q96KQ7 913-1193 limits assumed): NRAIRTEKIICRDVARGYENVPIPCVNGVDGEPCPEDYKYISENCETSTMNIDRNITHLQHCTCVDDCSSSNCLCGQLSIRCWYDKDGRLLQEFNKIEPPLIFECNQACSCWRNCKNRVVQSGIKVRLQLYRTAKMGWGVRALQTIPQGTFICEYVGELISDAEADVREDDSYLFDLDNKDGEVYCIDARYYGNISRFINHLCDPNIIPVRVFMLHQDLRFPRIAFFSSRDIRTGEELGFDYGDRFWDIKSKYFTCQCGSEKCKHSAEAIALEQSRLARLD
# Experiment: qHTS Assay for Inhibitors of Histone Lysine Methyltransferase G9a; further: nearly all actives have a fitted effect of over 75% in size
# Conditions: G9a H3K9 monomethylation, AlphaScreen, 2 h; series mostly up to 59 µM; activity, negative = inhibition: at the top concentration
# How it was run: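 Signal arises when biotinylated H3K9 peptide, once monomethylated, bridges streptavidin donor and antibody-captured acceptor beads. Enzyme at 20 nM was preincubated 15 min with test compounds; peptide 500 nM and SAM 20 uM then reacted for 2 h.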
# On the % scale 0 is the no-effect control and ±100 the full control effect; potency means the concentration at half of the fitted maximal effect.
Compound,"activity, negative = inhibition",Potency
COc1ccc(NC(=O)CSc2nnc(-c3nnn(-c4ccc(F)cc4)c3C)o2)cc1,20%,–
Cn1cnc([N+](=O)[O-])c1Sc1n[nH]c(N)n1,0.592% [at 102 µM],–
Cc1cccc(Cc2c(C)nc3nc(SCc4ccccc4Cl)nn3c2C)c1,-6.6%,–
Cn1c(CC(=O)Nc2ccc(F)cc2)nnc1SCC(=O)NC1CCCCC1,2.6%,–
O=C(c1ccc(F)cc1)N1CCCC(c2nc(-c3cccs3)no2)C1 (stereo not drawn),13.3% [at 102 µM],–
Cc1ccc(NC(=S)N(CCCN2CCCC2)Cc2cccn2Cc2ccc(Cl)cc2)cc1,–,50.1 µM (active)
C=CCn1c(COc2ccccc2)nnc1SCC(=O)NCC(=O)OCC,-35.1%,–
O=C(COc1ccccc1Cl)N1N=C(c2cccs2)CC1c1ccco1 (stereo not drawn),-17.2% [at 12.7 µM],–
C=C1CCC(N(O)c2cc(C)on2)C(=C)CCC2C1CC2(C)C (stereo not drawn),-0.801% [at 0.501 µM],–
CCn1c(Cc2ccc(OC)cc2)nnc1SCC(=O)Nc1ccc(N2CCOCC2)cc1,6.79% [at 102 µM],–
Cc1cc(N2CCN(c3cccc(C(F)(F)F)c3)CC2)n2nc(-c3ccccc3)nc2n1,-4.4%,–
O=C(CN1CCSCC1)N/N=C/c1ccc(Cl)cc1,–,11.2 µM (active)
CC(C)CCN1CCN=C1N(C)C,11% [at 2.33 µM],–
CCOc1cccc(-c2nnc(SCC(=O)NC3CC3)n2C)c1,-2.25% [at 102 µM],–
CN(CCO)c1ccc(/C=N/Nc2nncc3ccccc23)cc1,–,31.6 µM (active)
COc1ccc(S(=O)(=O)Nc2ccc(O)c(Sc3nc4ccccc4s3)c2)cc1,–,4.47 µM (active)
CCn1ccnc1CN1CCCC(C(=O)c2ccc3c4c(cccc24)CC3)C1 (stereo not drawn),–,35.5 µM (active)
COc1ccc(C)cc1N(C)C(=O)c1c(C)oc2ncnc(N3CCOCC3)c12,-0.219%,–
COc1ccc(CNC(=O)c2ccc(NS(=O)(=O)c3ccc4[nH]c(=O)[nH]c4c3)cc2)cc1OC,19.8% [at 12.7 µM],–
O=C(Nc1ccccc1)N1CCN(C(=O)Nc2ccccc2)CC1,6.73% [at 102 µM],–
CCCCN(C)CCNC(=O)CSCc1ccc(C)cc1,–,3.55 µM (active)
Fc1ccc(C(Nc2ccc(Cl)c(C(F)(F)F)c2)c2nnc(-c3ccccc3)o2)cc1 (stereo not drawn),31.9%,–
CCC(=O)Nc1cccc(-c2nc3cc(C)ccc3o2)c1,5.08%,–
CCOC(=O)C1=C(CN2CCCCCC2)NC(=O)NC1c1cccc([N+](=O)[O-])c1 (stereo not drawn),-40.2% [at 102 µM],–
CCOc1ccc2[nH]c3nc(SCC(=O)NC4CCCC4)nnc3c2c1,12.1%,–

Compound,"activity, negative = inhibition",Potency
CCCc1cc(=O)oc2c(C)c(OCC(=O)Nc3ccccn3)ccc12,-3.15% [at 0.0925 µM],–
COc1ccc(CNC(=O)c2ccc3oc(C(C)C)nc3c2)cc1,12% [at 0.501 µM],–
O=C(c1cccc(Cl)c1)N1CCN(Cc2ccccc2)CC1,10% [at 102 µM],–
CCOCCCNC(=O)c1c(NC(=O)c2nc(SC)ncc2Cl)sc2c1CCCC2,-0.0709%,–
COC(=O)c1ccc(C(=O)OC)c(NC(=S)N2CCN(c3cc(Cl)ccc3C)CC2)c1,-9.2%,–
CC(C)CN(C(=O)CSc1ncnc2sccc12)C1CCS(=O)(=O)C1 (stereo not drawn),0.939% [at 12.7 µM],–
CC(Oc1ccc(F)cc1)C(=O)Nc1ccccc1C(=O)NC1CC1 (stereo not drawn),-3.62% [at 102 µM],–
C=CCn1c(COc2ccccc2C)nnc1SCC(=O)O,-44.1%,–
CCCN1CCN(CCCNC(=O)c2ccc3nc(Cc4ccccc4)oc3c2)CC1,4.53%,–
O=C(CNC(=O)COc1ccccc1)NCCc1ccccn1,13.5%,–
O=[N+]([O-])c1cc(Br)c(O)c(/C=N/Nc2nc3ccccc3s2)c1,115% [at 102 µM],–
CCC(C)(C)c1ccc(OCC(=O)N(C)C)c(C(C)(C)CC)c1,90% [at 102 µM],–
O=C(CCCl)Nc1ccc(S(=O)(=O)NCc2ccco2)cc1,-13%,–
CCN(Cc1ccccc1)S(=O)(=O)c1cc2c3c(c1)CCN3C(=O)CC2,-8.04% [at 102 µM],–
CN(CC(=O)Nc1ccc(F)c(F)c1F)C(=O)Cn1cnc2c1c(=O)n(C)c(=O)n2C,25.9% [at 12.7 µM],–
CC(Oc1ccc2ccccc2c1)C(=O)NNC(=S)NC(=O)c1ccco1 (stereo not drawn),–,20 µM (active)
O=c1c2ccccc2nnn1CSc1nc2sc3c(c2c(=O)n1CC1CCCO1)CCC3 (stereo not drawn),8.89%,–
Cc1ccc(S(=O)(=O)N2CCC(C(=O)OCC(=O)N3CC(=O)Nc4ccccc43)CC2)cc1,5.96%,–
O=C(Nc1ncc([N+](=O)[O-])s1)C1COc2ccccc2O1 (stereo not drawn),-2.98% [at 12.7 µM],–
O=C(Nc1ccccc1N1CCOCC1)c1ccncc1,-10.3% [at 2.33 µM],–
COc1ccc(C(=O)Nc2ccc(C3(C#N)CCCC3)cc2)cc1OC,5.57% [at 0.501 µM],–
CC1CCN(CC(O)COc2ccc(C(=O)c3ccccc3)cc2)CC1 (stereo not drawn),3.75% [at 0.501 µM],–
C=CC(=O)c1ccc2ccccc2c1,–,1.26 µM (active)
COc1ccc(-c2cc(C(F)(F)F)nc(SCC(=O)N(C)Cc3ccccc3)n2)cc1OC,16.6%,–
Cc1nnc(SCC(N)=O)n1CC1CCCO1 (stereo not drawn),-0.186% [at 2.33 µM],–

Compound,"activity, negative = inhibition",Potency
Cc1ccc(CNC(=O)CC(NC(=O)c2ccccc2)c2ccccc2)cc1 (stereo not drawn),12.4% [at 12.7 µM],–
CCOC(=O)c1sc(NC(=O)CSc2nc(O)c(Cc3ccccc3)c(=O)[nH]2)nc1C,–,50.1 µM (active)
COc1ccc(N(C)C(=O)CCS(=O)(=O)c2cccc3nsnc23)cc1,-39.4%,–
Cc1nccn1CC(=O)N/N=C/c1ccc(O)c(O)c1,–,7.08 µM (active)
COc1cccc(CNC(=O)CCCC(=O)Nc2cccc([N+](=O)[O-])c2)c1,26.3% [at 102 µM],–
CC(=O)NC12CC3CC(C1)CC(C(=O)N1CCN(C(=O)c4ccco4)CC1)(C3)C2,25.3%,–
COc1ccc2ccn(C)c2c1,-0.398% [at 0.501 µM],–
N#Cc1ccc(-c2cccs2)nc1SCc1ccc(Br)cc1,49.5%,–
CC1(C)O[C@@H]2CC3C4C[C@H](F)C5=CC(=O)C=CC5(C)C4C(O)CC3(C)[C@]2(C(=O)CO)O1 (stereo partly drawn),-17.2%,–
CN1CCN(CCC(=O)N/N=C/C=C2\N(C)c3ccccc3C2(C)C)CC1,–,31.6 µM (active)
COc1cccc(CNC(=O)Cn2ncn3c(cc4ccccc43)c2=O)c1,-27.7%,–
CCc1nnc(NC(=O)CSc2nc3c(c(=O)n2-c2ccccc2OC)SCC3)s1,-12.8% [at 12.7 µM],–
COc1ccccc1NC(=O)C1=C(C)Nc2ncnn2C1c1sccc1C (stereo not drawn),-1.85%,–
Cc1c(NC(=O)/C=C/C(=O)O)cccc1[N+](=O)[O-],–,39.8 µM (active)
COc1ccc(S(=O)(=O)c2c[nH]c(=S)[nH]c2=O)cc1Cl,–,79.4 µM (active)
C=CCNc1nnc(C)c2ccccc12,-0.456% [at 102 µM],–
Cc1cc(C(=O)COc2ccccc2Cl)c(C)n1C1CC1,15.7% [at 0.501 µM],–
O=C(CN1CCN(C(=O)c2cccc(F)c2)CC1)Nc1ccccc1F,–,56.2 µM (active)
O=C1c2cccc3cccc(c23)N1CN1CCN(c2ccccn2)CC1,4.2%,–
COc1ccccc1CNC(=O)COn1nnc2ccc(S(=O)(=O)N3CCOCC3)cc21,-27.8% [at 102 µM],–
CCOc1ccc(NC(=O)CN(C)C(=O)c2cccc(S(=O)(=O)N3CCCC3)c2)cc1OCC,-27.5% [at 102 µM],–
COc1ccccc1OCCNc1cc(N2CCOCC2)ccc1[N+](=O)[O-],–,39.8 µM (active)
CSc1ccc(NC(=O)Cn2nnnc2-c2ccccc2F)cc1,3.59%,–
CCCN(C(=O)Cn1cc(S(=O)(=O)N2CCN(c3ccccc3F)CC2)c2ccccc2c1=O)c1cccc(C)c1,-28.5%,–
O=c1oc2ccc(C#CC3(O)CCCCC3)cc2cc1-n1cc(-c2ccsc2)nn1,-0.586% [at 0.501 µM],–

Compound,"activity, negative = inhibition",Potency
CCOC(=O)c1c(NC(C)=O)sc2c(O)c(Br)ccc12,–,1.58 µM (active)
COc1ccc(C(=O)Oc2cc(/C=N/NS(=O)(=O)c3ccc(C)cc3)ccc2OC)cc1,-0.555% [at 102 µM],–
CCOc1ccc(NC(=O)Cn2cc(C(=O)c3ccc(C)cc3)c(=O)c3cc4c(cc32)OCCO4)cc1,14.7%,–
O=C(CCS(=O)(=O)c1ccc2c(c1)NC(=O)CS2)NCc1ccccc1Cl,11.3% [at 102 µM],–
Cc1ccc(C(c2nnnn2C(C)(C)C)N2CCc3ccccc3C2)cc1 (stereo not drawn),-10.6%,–
COCC1CCN(C(=O)CCc2nnc(C3(c4ccc(Cl)cc4)CCC3)o2)C1 (stereo not drawn),11% [at 102 µM],–
CC(=O)N(C1=C(Cl)C(=O)c2ccccc2C1=O)c1ccc(C(=O)O)cc1,–,0.891 µM (active)
O=C(Cn1nnc(-c2ccc(CN3CCOCC3)cc2)n1)NC1CCCCC1,10.1% [at 12.7 µM],–
CCc1c(C)sc(NC(=O)c2cccs2)c1C(N)=O,–,11.2 µM (active)
CN1C=CC=C/C1=C1\SC(=S)N(Cc2ccccc2)C1=O,–,20 µM (active)
CC(OC(=O)c1ccccc1N1C(=O)C2C3CCC(C3)C2C1=O)C(=O)c1ccccc1 (stereo not drawn),5.86%,–
CC(=O)CCC(=O)c1ccc2ccccc2c1,18.9%,–
O=c1ccc(S(=O)(=O)N2CCCC2)cn1Cc1nc(-c2ccccc2)no1,-6.5% [at 2.33 µM],–
Cc1cccc(C)c1NC(=O)CSc1ccc([N+](=O)[O-])cn1,-14.7%,–
CC(C(=O)N1CCc2ccccc21)N(C)CC(=O)Nc1ccc(F)cc1 (stereo not drawn),13.8% [at 12.7 µM],–
COc1ccccc1CNC(=O)NCc1noc2ccc(C)cc12,9.85%,–
COC(=O)c1ccccc1OCC(=O)N1CCN(c2ccc(Cl)cc2)CC1,3.66% [at 12.7 µM],–
CC1(c2nnc(Cc3ccccc3)o2)CC(c2ccccc2F)=NO1 (stereo not drawn),-2.28% [at 2.33 µM],–
O=C1C(c2[nH]c3ccccc3c2O)=Nc2ccccc21,–,5.01 µM (active)
COc1ccc(CNC(=O)CCc2c(C)nn(-c3ccc(N4CCCC4)nn3)c2C)cc1,11.4%,–
Cc1ccc(NS(=O)(=O)c2ccc3c(c2)CC(=O)N3)cc1Cl,-0.894% [at 12.7 µM],–
O=C(Nc1cccc2cccnc12)c1cccc(N2C(=O)CCC2=O)c1,1.61%,–
Cc1ccc(C(=O)Nc2ccn(C)n2)cc1,0.254% [at 12.7 µM],–
